For 10 compounds, growth inhibition results are on record in PubChem BioAssay (NCI).

SMILES strings stand for the structures. This is part of a sample that, as a whole, favours compounds with a hit. Of some 79,000 tested, about 15% had one in any assay. Unmarked numbers belong to inactive results. Calls of active or inactive are those of the source. Cut-off read from the data, not from the text of the source: active = growth inhibition above about 70%; inactive = the rest.

Assay [1] can be described thus: NCI Yeast Anticancer Drug Screen. Data for the rad50 strain (AID 155).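 Note: 0% = growth of vehicle-only cultures of the same strain.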 To be noted: S. cerevisiae rad50 strain growth inhibition, active compounds read high. The essentials:
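Yeast carrying a defined DNA repair defect were exposed to test compounds, and growth was compared with vehicle-treated controls to give percent inhibition.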

Assay [2] in a line: NCI Yeast Anticancer Drug Screen. Data for the mec2-1 strain (AID 157). To be noted: S. cerevisiae mec2-1 strain, active compounds read high. The method in brief: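 Cells of the genetically defined mec2-1 yeast strain are incubated with test compound. Inhibition of growth is calculated against vehicle-treated controls.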
Assay [3] in a line: NCI Yeast Anticancer Drug Screen. Data for the sgs1 mgt1 strain (AID 161).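 Note: 0% = growth of cultures given vehicle only.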 To be noted: S. cerevisiae sgs1 mgt1 strain, active compounds read high. The method in brief: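 Inhibition of yeast growth, normalised to vehicle-treated controls, is reported for a strain bearing genetic alterations in DNA damage repair.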
Assay [4] in a line: NCI Yeast Anticancer Drug Screen. Data for the cln2 rad14 strain (AID 165).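 Note: 0% = growth equal to vehicle treated cultures.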 To be noted: S. cerevisiae cln2 rad14 strain, active compounds read high. The essentials:
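The screen exposed genetically defined yeast (cln2 rad14) to test compounds and scored growth inhibition relative to vehicle-treated controls.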

Assay [5] can be described thus: NCI Yeast Anticancer Drug Screen. Data for the bub3 strain (AID 167). To be noted: S. cerevisiae bub3 mutant strain, active compounds read high. The method in brief: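 Compounds were applied to a genetically altered yeast strain carrying a cell-cycle control defect. Growth inhibition was scored against vehicle-treated controls.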
Assay [6] can be described thus: NCI Yeast Anticancer Drug Screen. Data for the mlh1 rad18 strain (AID 175). To be noted: S. cerevisiae mlh1 rad18 strain growth inhibition, active compounds read high. The essentials:
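Compound-treated yeast growth, normalised to vehicle controls. Strain bears defined DNA repair mutations.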

[7] abbreviates: at 5.0 µM (retest, dose inferred, filed as 0.5).
The mark [8] stands for this setting: at 50.0 µM (retest, dose inferred, filed as 5.0).

`CCCCCCCCCCCC[n+]1cc2ccccc2cc1C`: the growth inhibition in assay [1] (setting [7]) was 98% (active); in assay [1] (setting [8]), 98% (active); in assay [1] (at 50.0 µM) it was 91.7% (active); in assay [2] (setting [7]) it was 99% (active); in assay [2] (setting [8]) it was 99% (active); in assay [2] (at 50.0 µM), 90.8% (active). For the same compound, the growth inhibition in assay [3] (setting [7]) was 98% (active); in assay [3] (setting [8]) it was 99% (active); in assay [3] (at 50.0 µM) it was 88.5% (active); in assay [4] (setting [7]), 97% (active); in assay [4] (setting [8]), 99% (active); in assay [4] (at 50.0 µM) it was 86.7% (active). The growth inhibition is 99% (active) in assay [5] (setting [7]); 99% (active) in assay [5] (setting [8]); 93.2% (active) in assay [5] (at 50.0 µM); 97% (active) in assay [6] (setting [7]); 98% (active) in assay [6] (setting [8]); 90.8% (active) in assay [6] (at 50.0 µM).
Take `Clc1cc2ccccc2c2ccccc12`: the growth inhibition is 0% in assay [1] (setting [7]); 62% in assay [1] (setting [8]); 84.6% (active) in assay [1] (at 50.0 µM); -3% in assay [2] (setting [7]); 21% in assay [2] (setting [8]); 10.8% in assay [2] (at 50.0 µM). Moreover, the growth inhibition is -3% in assay [3] (setting [7]); 32% in assay [3] (setting [8]); 75.2% (active) in assay [3] (at 50.0 µM); -3% in assay [4] (setting [7]); 6% in assay [4] (setting [8]); -51.7% in assay [4] (at 50.0 µM). Moreover, the growth inhibition in assay [5] (setting [7]) is -2%; in assay [5] (setting [8]), 64%; in assay [5] (at 50.0 µM), 77.3% (active); in assay [6] (setting [7]), -1%; in assay [6] (setting [8]), 84% (active); in assay [6] (at 50.0 µM) it was 93.2% (active).
As to `Cc1ccc(C(=O)C(CN(C)C)CN(C)C)cc1`, the growth inhibition in assay [1] (setting [7]) is 16%; in assay [1] (setting [8]), 41%; in assay [1] (at 50.0 µM) it was 83.7% (active); in assay [2] (setting [7]), 12%; in assay [2] (setting [8]), 63%; in assay [2] (at 50.0 µM) it was 92.3% (active). The growth inhibition in assay [3] (setting [7]) is 20%; in assay [3] (setting [8]), 76% (active); in assay [3] (at 50.0 µM), 88.5% (active); in assay [4] (setting [7]) it was 17%; in assay [4] (setting [8]), 39%; in assay [4] (at 50.0 µM), 73.2% (active). Besides, the growth inhibition in assay [5] (setting [7]) was 16%; in assay [5] (setting [8]) it was 65%; in assay [5] (at 50.0 µM) it was 88.7% (active); in assay [6] (setting [7]), 14%; in assay [6] (setting [8]), 72% (active); in assay [6] (at 50.0 µM), 88% (active).
Turning to `CCN(CC)C(=S)n1c(=S)nc(N(CC)CC)sc1=S`, the growth inhibition was 57% in assay [1] (setting [7]); 97% (active) in assay [1] (setting [8]); 89.3% (active) in assay [1] (at 50.0 µM); 42% in assay [2] (setting [7]); 98% (active) in assay [2] (setting [8]); 92.2% (active) in assay [2] (at 50.0 µM). Besides, the growth inhibition is 63% in assay [3] (setting [7]); 99% (active) in assay [3] (setting [8]); 92.5% (active) in assay [3] (at 50.0 µM); 39% in assay [4] (setting [7]); 86% (active) in assay [4] (setting [8]); 88.9% (active) in assay [4] (at 50.0 µM). In addition, the growth inhibition in assay [5] (setting [7]) was 54%; in assay [5] (setting [8]), 83% (active); in assay [5] (at 50.0 µM), 91.2% (active); in assay [6] (setting [7]) it was 75% (active); in assay [6] (setting [8]), 98% (active); in assay [6] (at 50.0 µM), 89.8% (active).
Turning to `Cc1ccc(NC(=S)SCc2ccc(Cl)cc2)cc1C`, the growth inhibition is 12% in assay [1] (setting [7]); 94% (active) in assay [1] (setting [8]); 94.9% (active) in assay [1] (at 50.0 µM); -5% in assay [2] (setting [7]); 60% in assay [2] (setting [8]); 98.2% (active) in assay [2] (at 50.0 µM). Moreover, the growth inhibition in assay [3] (setting [7]) is 1%; in assay [3] (setting [8]), 94% (active); in assay [3] (at 50.0 µM) it was 98% (active); in assay [4] (setting [7]), -4%; in assay [4] (setting [8]) it was 34%; in assay [4] (at 50.0 µM) it was 86.8% (active). Further, the growth inhibition is 18% in assay [5] (setting [7]); 68% in assay [5] (setting [8]); 97.5% (active) in assay [5] (at 50.0 µM); 1% in assay [6] (setting [7]); 82% (active) in assay [6] (setting [8]); 98.6% (active) in assay [6] (at 50.0 µM).
As to `Oc1c(Cl)cc(CN(Cc2cc(Cl)c(O)c(Cl)c2)C2CCCCC2)cc1Cl`, the growth inhibition in assay [1] (setting [7]) was 10%; in assay [1] (setting [8]), 87% (active); in assay [1] (at 50.0 µM), 97.8% (active); in assay [2] (setting [7]) it was 1%; in assay [2] (setting [8]) it was 88% (active); in assay [2] (at 50.0 µM), 98.9% (active). In addition, the growth inhibition in assay [3] (setting [7]) was 2%; in assay [3] (setting [8]), 88% (active); in assay [3] (at 50.0 µM), 97.6% (active); in assay [4] (setting [7]) it was -17%; in assay [4] (setting [8]) it was 51%; in assay [4] (at 50.0 µM) it was 98.2% (active). Further, the growth inhibition in assay [5] (setting [7]) is -9%; in assay [5] (setting [8]) it was 88% (active); in assay [5] (at 50.0 µM), 97.6% (active); in assay [6] (setting [7]), -12%; in assay [6] (setting [8]) it was 95% (active); in assay [6] (at 50.0 µM), 98% (active).
As for `CCCOC(=O)CSC#N`, the growth inhibition in assay [1] (setting [7]) was 39%; in assay [1] (setting [8]), 97% (active); in assay [1] (at 50.0 µM), 97.9% (active); in assay [2] (setting [7]), 33%; in assay [2] (setting [8]), 98% (active); in assay [2] (at 50.0 µM), 98% (active). Also, the growth inhibition in assay [3] (setting [7]) was 56%; in assay [3] (setting [8]) it was 98% (active); in assay [3] (at 50.0 µM) it was 98.2% (active); in assay [4] (setting [7]), 28%; in assay [4] (setting [8]), 95% (active); in assay [4] (at 50.0 µM), 97.8% (active). Besides, the growth inhibition was 33% in assay [5] (setting [7]); 98% (active) in assay [5] (setting [8]); 97.8% (active) in assay [5] (at 50.0 µM); 41% in assay [6] (setting [7]); 98% (active) in assay [6] (setting [8]); 98% (active) in assay [6] (at 50.0 µM).
`CCCCN(CCCC)CCCCCCNc1cc(OC)cc2cccnc12`: the growth inhibition was 4% in assay [1] (setting [7]); 32% in assay [1] (setting [8]); 98.2% (active) in assay [1] (at 50.0 µM); 1% in assay [2] (setting [7]); 14% in assay [2] (setting [8]); 98.6% (active) in assay [2] (at 50.0 µM). Besides, the growth inhibition in assay [3] (setting [7]) is 3%; in assay [3] (setting [8]) it was 13%; in assay [3] (at 50.0 µM), 99% (active); in assay [4] (setting [7]) it was 5%; in assay [4] (setting [8]) it was 39%; in assay [4] (at 50.0 µM) it was 98.1% (active). Further, the growth inhibition in assay [5] (setting [7]) is 9%; in assay [5] (setting [8]), 30%; in assay [5] (at 50.0 µM), 99% (active); in assay [6] (setting [7]), -4%; in assay [6] (setting [8]) it was 9%; in assay [6] (at 50.0 µM) it was 98.7% (active).
For `COc1cc(C2C(Cl)C(=O)N2NC(=O)c2ccccc2O)cc(OC)c1OC` (stereo not given), the growth inhibition in assay [1] (setting [7]) is -8%; in assay [1] (setting [8]) it was 77% (active); in assay [1] (at 50.0 µM) it was 76.3% (active); in assay [2] (setting [7]) it was -10%; in assay [2] (setting [8]) it was 70% (active); in assay [2] (at 50.0 µM), 70.5% (active). For the same compound, the growth inhibition in assay [3] (setting [7]) was 1%; in assay [3] (setting [8]), 81% (active); in assay [3] (at 50.0 µM) it was 78.8% (active); in assay [4] (setting [7]), -2%; in assay [4] (setting [8]) it was 40%; in assay [4] (at 50.0 µM), 35.2%. The growth inhibition in assay [5] (setting [7]) was -11%; in assay [5] (setting [8]), 48%; in assay [5] (at 50.0 µM), 80.8% (active); in assay [6] (setting [7]), 6%; in assay [6] (setting [8]) it was 87% (active); in assay [6] (at 50.0 µM), 78.8% (active).
For `Cc1cc(Br)cc(C)c1NC(=O)C(=O)C(C(=O)c1ccc2ccccc2c1)C1OC(=O)c2ccccc21` (stereo not given), the growth inhibition is 4% in assay [1] (setting [7]); 38% in assay [1] (setting [8]); 12.5% in assay [1] (at 50.0 µM); 4% in assay [2] (setting [7]); 19% in assay [2] (setting [8]); 14.3% in assay [2] (at 50.0 µM). Also, the growth inhibition is 10% in assay [3] (setting [7]); 11% in assay [3] (setting [8]); 27.7% in assay [3] (at 50.0 µM); 1% in assay [4] (setting [7]); -14% in assay [4] (setting [8]); 70% (active) in assay [4] (at 50.0 µM). The growth inhibition was 5% in assay [5] (setting [7]); 23% in assay [5] (setting [8]); 31.5% in assay [5] (at 50.0 µM); 4% in assay [6] (setting [7]); 19% in assay [6] (setting [8]); 31.8% in assay [6] (at 50.0 µM).
